Source: PubChem (National Center for Advancing Translational Sciences (NCATS))
The list is not random: actives were taken first. Their share in the collection is about 5.8%.
SW480 rereplic = inducers of DNA re-replication in SW480 colon cancer cells; SW480 DNA re-replication, Hoechst DNA content imaging, 48 h; Potency, µM (doses to about 46.1 µM), hits mostly activators; 340,000 compounds, 1.8% hits; AID 624297; also: nearly all actives have a fitted effect of over 55% in size
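Per well, 250 cells were exposed to pinned compound for 48 hr. Nuclear DNA was visualised with Hoechst (40 min, 37 C) and total object intensity recorded by fluorescence scanning.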
PINK1 expr mod = changes PINK1 expression; PINK1 immunofluorescence, high-content cytometry, 24 h; Potency, µM (doses to about 76.6 µM), usual class: activators; 410,000 compounds, 0.2% hits; AID 624263; active = well fitted activation curve with a large enough effect; inconclusive = small, poorly fitted or top-dose-only effect; cell line not stated here; also: nearly all actives have a fitted effect of over 65% in size
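A stable cell line was treated with compounds at 5 concentrations for 24 hours, with CCCP as control. PINK1 levels and mitochondrial localization were measured by immunofluorescence with mitochondrial, cell and nuclear markers after fixation, read by laser-scanning cytometry.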
12-LOX inh = inhibitors of human 12S-lipoxygenase ALOX12; purified 12hLO, xylenol orange hydroperoxide absorbance; Potency, µM (highest dose often 108 µM), hits mostly inhibitors; 580,000 compounds, 1.1% hits
Target sequence (P18054 whole entry, looked up): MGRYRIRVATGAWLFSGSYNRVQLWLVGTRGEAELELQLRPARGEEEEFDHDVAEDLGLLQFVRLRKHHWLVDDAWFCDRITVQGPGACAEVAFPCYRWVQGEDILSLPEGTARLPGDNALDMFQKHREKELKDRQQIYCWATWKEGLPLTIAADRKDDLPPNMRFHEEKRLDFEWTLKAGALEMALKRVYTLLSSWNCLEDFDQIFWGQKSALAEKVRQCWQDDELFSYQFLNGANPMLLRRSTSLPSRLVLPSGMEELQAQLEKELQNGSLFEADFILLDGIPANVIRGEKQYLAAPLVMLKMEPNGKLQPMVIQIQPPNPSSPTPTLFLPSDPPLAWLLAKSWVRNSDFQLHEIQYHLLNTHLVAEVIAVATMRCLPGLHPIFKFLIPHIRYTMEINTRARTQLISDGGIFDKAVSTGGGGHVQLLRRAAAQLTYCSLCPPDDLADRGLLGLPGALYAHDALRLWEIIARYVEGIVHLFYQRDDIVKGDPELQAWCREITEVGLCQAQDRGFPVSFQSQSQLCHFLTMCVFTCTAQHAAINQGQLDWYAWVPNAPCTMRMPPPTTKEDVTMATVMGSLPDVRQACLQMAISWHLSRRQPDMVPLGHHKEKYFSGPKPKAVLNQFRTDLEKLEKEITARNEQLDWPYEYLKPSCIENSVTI
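Purified human 12hLO (150 nM final) in 25 mM Hepes, 0.01% Triton X-100, pH 7.0 was preincubated 15 min at room temperature with compound. Then 40 uM arachidonic acid was added, 30 min. Hydroperoxide was read by Fe-XO absorbance ratio 573/405 nm.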
MCF10A rerep = inducers of DNA re-replication in MCF 10A breast cells; Potency, µM (highest dose often 46.1 µM), most hits filed as activators; MCF 10A DNA re-replication, Hoechst nuclear intensity, 48 h; 350,000 compounds, 2.9% hits; also: nearly all actives have a fitted effect of over 50% in size
KB-3-1 cytotox = KB-3-1 parental cell cytotoxicity | 400,000 compounds, 1.4% hits | KB-3-1 viability, CellTiter-Glo ATP luminescence, 72 h | Potency, µM (titrated, usually from 46.1 µM), most hits filed as cytotoxic; also: nearly all actives have a fitted effect of over 60% in size
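Parental KB-3-1 adenocarcinoma cells in phenol-red-free DMEM with 10% FBS were pin-treated with compounds at several concentrations, incubated 72 h at 37 °C, and viability read by CellTiter-Glo luminescence; concentration-effect curves were fitted after normalization.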
KB-V1 MDR tox = KB-V1 MDR subline cytotoxicity; Potency, µM (titrated, usually from 46.1 µM), hits mostly cytotoxic; 400,000 compounds, 3.4% hits; AID 1347076; KB-V1 MDR cells viability, CellTiter-Glo, 72 h; also: nearly all actives have a fitted effect of over 60% in size
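KB-V1, DMEM (no phenol red) + 10% FBS; cpd pin-transferred, titration series; 72 h, 37 degrees C; CellTiter-Glo, luminescence. Data normalized, curve-fit.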
Hits are given with their value; n = inactive; u = inconclusive; x = no result shown; ! = a repeat was not active. Unless noted, calls follow the shape of the dose curve; as a rule, active = well fitted curve in the direction sought with a large enough effect; inconclusive = small, poorly fitted or top-dose-only effect, or another doubt; inactive = no such curve, though single readings can be large; an effect the other way counts as inactive or inconclusive.

SMILES	SW480 rereplic	PINK1 expr mod	12-LOX inh	MCF10A rerep	KB-3-1 cytotox	KB-V1 MDR tox
Cc1nn(-c2ccc(C(C)(C)C)cc2)c(C)c1[C@@H]1C=C[C@@H](NC(=O)NCc2ccccc2)C1	x	x	n	x	x	x
CN(CC(=O)Nc1cccc(F)c1)Cc1ncc(-c2ccc(F)cc2)o1	x	x	n	x	x	x
Cc1cccc(N(CC(=O)NC(C)c2ccccc2)S(=O)(=O)c2ccccc2)c1C (stereo unspecified)	x	n	n	x	18µM	u
CCC(=O)n1nc(-c2ccc(OC)cc2)nc1SCc1ccccc1	x	x	n	x	x	x
Cc1c(/C=N/NC(=O)c2cc(=O)[nH]c(=O)[nH]2)c2ccccn2c1C(=O)c1ccccc1	n	n	n	n	n	n
c1ccc(COCCN2CCN(CCOCc3ccccc3)CC2)cc1	n	n	n	n	n	23µM
Cc1ccccc1NC(=O)Cc1nc(COC(=O)c2ccc(S(C)(=O)=O)c([N+](=O)[O-])c2)cs1	n	n	x	3.7µM	u	n
COc1ccc(/C=C/C(=O)c2cc(F)ccc2OC(=O)c2ccccc2)cc1OC	1.3µM	n	n	u	u	u
N#C/C(=C/c1ccc(N2CCCCC2)o1)c1cccc(F)c1	8.2µM	7.1µM	10µM	7.3µM	n	n
COc1cccc(C2CC(=O)N3CN(C4CCCCC4)CSC3=C2C#N)c1 (stereo unspecified)	x	n	12.6µM	x	n	n
COCC(C)NC(=O)c1cc2ccccc2oc1=O (stereo unspecified)	x	x	n	x	x	x
CCS(=O)(=O)NCCc1cc2ccc(C)cc2[nH]c1=O	n	n	x	n	n	21µM
Cc1nnsc1C(=O)N/N=C/c1c(F)cccc1Cl	n	n	n	n	n	n
O=C(CCc1ncc(-c2ccccc2)o1)Nc1cc(F)cc(F)c1	x	x	n	x	x	x
COc1cc(NC(=O)C2=C(N3CCOCC3)/C(=C\c3ccc(N(C)C)cc3)CCC2)cc(OC)c1OC	10.3µM	n	n	18.4µM	11.6µM	2.59µM
O=C(O)COc1ccccc1/C=N/Nc1ccc(S(=O)(=O)Nc2ccc(Cl)cc2)cc1[N+](=O)[O-]	n	n	31.6µM	n	n	n
CC1=C[C@@H](CNCc2cccnc2)[C@H](C(C)C)C[C@H]1Cc1nnc(-c2ccc([N+](=O)[O-])cc2)o1	x	x	n	x	x	x
O=S(=O)(NC1CCN(S(=O)(=O)c2ccc(C(F)(F)F)cc2)CC1)c1cccs1	x	x	n	x	x	x
COc1cc(C(=O)NCCNC(=O)c2cn(C)c3ccccc23)cc(OC)c1OC	x	x	n	x	x	x
CCn1c(SCc2cccc(C)c2)nnc1-c1ccccc1	n	n	n	n	n	15µM
CCc1ccc(OCC(=O)NC(NC(=S)Nc2ccccc2C)C(Cl)(Cl)Cl)cc1 (stereo unspecified)	n	n	n	18.4µM	u	u
CCSc1nccc(-c2nn(-c3ccc(C)cc3)ccc2=O)n1	7.3µM	n	n	5.2µM	2.1µM	2.6µM
C[C@]12CC[C@@H]3c4ccc(OC(=O)c5ccccc5)cc4CC[C@H]3[C@@H]1CC[C@@H]2O	n	n	n	30µM!	u	21µM
CC(=O)N1CCN(c2ccc(NC(=O)c3ccc([N+](=O)[O-])o3)cc2Cl)CC1	u	n	u	3.3µM	u	u
COc1ccccc1CNC(=O)c1ccc(-c2nc(CN3CCc4ccccc43)c(C)o2)cc1	x	n	n	x	u	10µM
SMILES	SW480 rereplic	PINK1 expr mod	12-LOX inh	MCF10A rerep	KB-3-1 cytotox	KB-V1 MDR tox
O=C1CC(N2CCN(c3ccccc3)CC2)C(=O)N1c1cccc(Cl)c1 (stereo unspecified)	n	n	n	n	n	n
CN1CCN(c2nc(-c3ccc(Br)cc3)nnc2-c2ccccc2)CC1	n	n	n	u	n	26µM
COc1ccc(-c2ccc(-c3noc(C)n3)c(OC)n2)cc1	n	16µM	n	n	n	n
O=C(/C=C/c1cccc([N+](=O)[O-])c1)c1ccc2ccccc2c1	x	x	n	x	x	x
c1ccc(-n2nnnc2C2(NC3CCCCC3)CCCC2)cc1	x	x	n	x	x	x
COc1cc(/C=N/NC(=S)Nc2cccc(Cl)c2C)ccc1OCC(=O)N1CC(C)OC(C)C1 (stereo unspecified)	n	n	44.7µM	n	n	4.61µM
Cc1ccccc1C(=O)Nc1nnc(CC(=O)N/N=C/c2cn(Cc3ccccc3)c3ccccc23)s1	20.6µM	u	n	6.51µM	u	n
O=C(/C=C/Nc1ccc(S(=O)(=O)Nc2ncccn2)cc1)c1ccc(Cl)c(Cl)c1	n	u	u	n	n	n
N#Cc1ccc(OC(=O)Cc2ccc(F)cc2)cc1	x	x	n	x	x	x
CCOc1cccc(C(=O)N(Cc2c(F)cccc2Cl)c2ccccn2)c1	x	x	n	x	x	x
O=[N+]([O-])c1cc([N+](=O)[O-])c(N2CCCCCC2)cc1NCCO	n	n	n	n	n	9.2µM
Cc1cc(NCCCn2ccnc2)n2nc(C)c(-c3ccccc3)c2n1	n	n	n	n	n	u
CCc1nc2c(c(-c3ccc(Cl)cc3)n1)CN(Cc1ccc(OC)cc1)CC2	x	x	n	x	x	x
COc1ccc(NC(=O)c2nn(C)c3c2CCc2sccc2-3)cc1OC	x	x	n	x	x	x
Cc1cc(C[n+]2ncsc2N)c2ncccc2c1	n	n	n	n	n	n
Cc1ccc(-c2c(C#N)c(N)nc3c2CCCCC3)o1	n	n	u	u	u	n
Cc1cccc(NC(=S)NCC(C)CSc2ccc(Cl)cc2)c1 (stereo unspecified)	u	u	32µM	18µM	u	u
OC(CN1CCN(C(c2ccccc2)c2ccccc2)CC1)c1ccc(Br)cc1 (stereo unspecified)	n	u	u	n	n	n
CC(=O)N1CCC(Cc2ccc(C(=O)NC3CCN(Cc4ccccc4)CC3)cc2)CC1	x	x	n	x	x	x
CCCCn1nnc(NC(=O)c2ccc(-c3ccccc3[N+](=O)[O-])o2)n1	n	n	n	n	n	n
Fc1cccc(/C=C/c2nc3cc(-c4ccccc4)ccc3o2)c1	x	x	n	x	x	x
Cc1ccccc1Nc1nc(N)nc(CSc2nc3ccccc3c(=O)n2CCCO)n1	n	n	n	n	n	n
COc1cc(Nc2nc3ccccc3nc2C(=O)OC(C)C)cc(OC)c1	x	x	6.31µM	x	x	x
CCCCCCCCN1C(=O)[C@H](CC(=O)NCc2cccs2)C[C@@]2(C(=O)OCC)CCCC=C12	x	u	n	x	u	u
CC(NC(=O)c1cc(-c2ccco2)nc2ccccc12)C(=O)NCc1ccccc1 (stereo unspecified)	x	x	40µM	x	x	x
SMILES	SW480 rereplic	PINK1 expr mod	12-LOX inh	MCF10A rerep	KB-3-1 cytotox	KB-V1 MDR tox
CCOc1cc(C2C(C#N)=C(N)OC(C)=C2C(C)=O)c(Br)c(Br)c1OC(C)C (stereo unspecified)	8.2µM	n	x	16µM	u	15µM
Cc1cccc(NS(=O)(=O)c2cc(C(=O)OC(C)C(=O)NCc3ccc4c(c3)OCO4)ccc2C)c1 (stereo unspecified)	n	n	n	n	n	15µM
O=C(Nc1ccc([C@H]2OCC(=O)N(Cc3ccccc3)[C@@H]2CO)cc1)C1CCOCC1	x	x	n	x	x	x
CCC/C(=N\N=C(/CCC)c1ccccc1)c1ccccc1	x	x	n	x	x	x
CCCCN(C(=O)c1ccc(-c2ccc(Cl)cc2)o1)c1c(N)n(CCC)c(=O)[nH]c1=O	u	n	15.8µM!	n	n	n
Cc1ccc(NC(=O)Cc2nnc(SCC(=O)NC34CC5CC(CC(C5)C3)C4)n2C)c(C)c1	x	x	n	x	x	x
Cc1cccc(N(CC(=O)Nc2ccccc2C(F)(F)F)S(=O)(=O)c2ccccc2)c1C	x	n	n	x	n	n
COc1ccc(C2=CC(c3cccc(C)c3)n3nnnc3N2)cc1 (stereo unspecified)	x	n	n	x	n	n
CCOc1ccccc1OCCCC(=O)NNC(=O)c1nn(C)c(=O)c2ccccc12	n	n	n	n	n	23µM
